# Out of some 2,200 compounds screened, about 1,200 (55%) were called active. The set was probably picked from earlier hits. This is one part of the list. Unmarked numbers belong to inactive results. No cut-off is given here; in the data, nearly all actives have IC50 up to about 92 µM.
# Test: counter assay for TAg ATPase ADP read-out – biochemical, ADP-Hunter, fluorescence, counter-screen (AID 2501);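 note: purified T antigen ATPase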;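 for inhibition: 0% = enzyme with vehicle and 100% = reference inhibitor wells; higher means more inhibition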
# Settings: series mostly up to 100 µM; inhibition: at the top concentration
Compound,inhibition,IC50
CCOC(=O)/C=C/C(=O)OCC(=O)NCc1ccccc1,-8.77%,–
Cc1ccc(S(=O)(=O)Nc2c(O)ccc3ccccc23)cc1,–,70.6 µM (active)
CCN(CC)c1ccc(NC(=O)c2cc3c(OC)cccc3[nH]2)cc1,27.4%,–
Nn1c(SCC(=O)NC(=O)Nc2ccc3c(c2)OCCO3)nnc1C1CC1,19.5%,–
O=C(O)CCC1c2cc3c4cc2OC2Oc5cc6c(cc51)C(CCC(=O)O)c1cc5c7cc1OC(O6)c1cc6cc(c1)Oc1cc(cc(C(=O)O)c1)Oc1cc8cc(c1)C(Oc1cc(c(cc1C5CCC(=O)O)C3CCC(=O)O)OC(O4)c1cc(cc(c1)Oc1cc(cc(C(=O)O)c1)O8)Oc1cc(cc(C(=O)O)c1)Oc1cc(cc2c1)Oc1cc(cc(C(=O)O)c1)O6)O7 (configuration not stated),-0.04%,–
COc1ccc(NC2CCCN(C(=O)CSc3ccccc3)C2)cc1 (configuration not stated),–,4.76 µM (active)
CCOC1=C/C(=C/c2c(N)n3nc(-c4ccccc4)sc3nc2=O)C=CC1=O,–,11.2 µM (active)
CCOC(=O)C1=C(O)/C(=C\c2ccc(O)c(OCC)c2)N=C1C,–,9.47 µM (active)
Cc1cc(Cl)ccc1OCCn1cncn1,16% [at 50 µM],–
O=C(c1ccc(CNS(=O)(=O)c2ccccc2)cc1)N1CCN(Cc2ccccc2)CC1,19.2%,–
Cc1ccc(NC(=O)CNC(=O)c2cccs2)nc1,-35.3%,–
Nc1c(O)cccc1C(=O)O,–,7.18 µM (active)
CSc1nnc(-c2ccc(O)cc2)n1C,–,27.5 µM (active)
Cc1c(NC(=O)CCC2CCCCC2)cc(C(=O)N2CCOCC2)cc1[N+](=O)[O-],-18.6%,–
O/N=C/c1ccc2ccccc2c1,21.4%,–
COCCCn1c(=O)c2ccccc2n2c(=S)[nH]nc12,–,8.77 µM (active)
COc1ccc(-c2nnc(SC(C)C(=O)Nc3c(C)n(C)n(-c4ccccc4)c3=O)o2)cc1 (configuration not stated),3.49%,–
Cc1cccc(C(=O)Nc2ccc(O)cc2)c1,–,4.37 µM (active)
O=C(Nc1ccc(O)cc1)C1CCCO1 (configuration not stated),–,5.34 µM (active)
O=C1/C(=C\c2ccc(O)c(O)c2)N=C2CCCCCN12,–,4.83 µM (active)
c1ccc(-c2csc(NNC3=NCCCCC3)n2)cc1,–,13.6 µM (active)
O=C1C=C(Nc2ccc(O)cc2)CC(c2ccco2)C1 (configuration not stated),–,3.1 µM (active)
O=C(O)c1ccccc1-c1c2cc(I)c(=O)c(I)c-2oc2c(I)c(O)c(I)cc12,-1.2%,–
CN(C)c1ccc(Nc2cc(Cl)ncn2)cc1,–,9.79 µM (active)

Compound,inhibition,IC50
COc1cccc(CN2CCNC(=O)C2CC(=O)NCc2cn3ccccc3n2)c1OC (configuration not stated),-27.3%,–
O=C(COC(=O)CSc1ccc([N+](=O)[O-])cc1)NCCc1ccccc1,-13.7%,–
CCOC(=O)C1(C)C=C(Nc2ccc(O)cc2)C(=O)N1c1ccc(O)cc1 (configuration not stated),–,2.33 µM (active)
CCCC[n+]1c2ccccc2cc2ccccc21,9.88%,–
CC(=O)NCCC1CCCCN1Cc1nc(Cc2cccc(C(F)(F)F)c2)no1 (configuration not stated),18.1% [at 50 µM],–
O=C(CCSc1ccccc1)Nc1ncccn1,19.5%,–
CC(C)Cn1c(N)c(C(=O)COC(=O)c2cc(-c3ccco3)nc3ccccc23)c(=O)n(C)c1=O,-29.7%,–
CCOc1cc(/C=C2\C(=N)N3N=C(S(=O)(=O)CC)SC3=NC2=O)ccc1OC(=O)c1ccco1,8.45% [at 6.25 µM],–
NC(=O)N/N=C/c1c(Sc2nnnn2-c2ccccc2)nc2ccccn2c1=O,-35.8%,–
O=[N+]([O-])c1cccc(S(=O)(=O)N/N=C/c2ccc(O)cc2)c1,–,5.86 µM (active)
O=C(O)C(c1ccccc1)N1C(=O)/C(=C\c2ccc(O)c(O)c2)SC1=S (configuration not stated),–,8.33 µM (active)
CCOc1ccc(C(=O)CSCC(=O)O)cc1,4.18%,–
O=c1c2c3c(sc2n2c(=S)[nH]nc2n1-c1ccccc1)CCC3,–,18.4 µM (active)
CCCCNC(=S)N(CCN(C)C)Cc1cc2cc3c(cc2[nH]c1=O)OCCO3,1.93%,–
COc1cc(/C=N/NC(=O)c2ccccc2O)ccc1OC(=O)CC1SC(=O)NC1=O (configuration not stated),–,33.4 µM (active)
Oc1ccc(-c2nc3cnccn3c2Nc2ccc3c(c2)OCCO3)cc1,–,3.53 µM (active)
Cc1[nH]c2ccccc2c1-c1csc(NC(=O)CSCC(=O)O)n1,–,14.6 µM (active)
O=C(CSc1cccc2cccnc12)N/N=C/c1ccc(O)cc1,–,4.35 µM (active)
N/C(=N\N=C\c1ccc(O)c(O)c1)c1nonc1N,–,14 µM (active)
O=C(NCc1ccco1)C1CC(=O)N(c2ccc(O)cc2)C1 (configuration not stated),–,6.48 µM (active)
O=C1CCCCN1CCC(=O)N1CCCC(Nc2ccccc2)C1 (configuration not stated),-15.5%,–
COc1ccccc1N1C(=O)C=C(Sc2nc(C)cc(C)n2)C1=O,10.2%,–
COc1ccc(N2C(=S)NC3c4cc(Cl)ccc4OC2(C)C3C(=O)N(C)C)cc1 (configuration not stated),12.2% [at 50 µM],–
CC(/C=N/n1c(-c2cccnc2)n[nH]c1=S)=C\c1ccccc1,–,38.8 µM (active)

Compound,inhibition,IC50
C[c-]1[c-](C)[c-](C)[c-](C)[c-]1C.[Fe].c1cc2nccc(N3CCCC3)[c-]2c1 (configuration not stated),–,5.8 µM (active)
O=C(NC1CCCCCC1)c1cccnc1Sc1ccc(Cl)cc1,8.53%,–
CCn1c(SCC(=O)Nc2cccc(C(C)=O)c2)nnc1C(C)C,22.6%,–
O=c1[nH]c2ccc(NCc3ccc(F)cc3)cc2[nH]1,–,5.43 µM (active)
NNc1nc(-c2ccccc2)nc(-c2ccccc2)c1Br,-1.06%,–
CCOC(CNC(=O)C1CCN(S(=O)(=O)c2ccc3nc4c(c(C(=O)O)c3c2)CCCCC4)CC1)OCC,-31.7%,–
CCCn1cnc2cc(NCc3cccc(OC)c3O)ccc21,–,4.87 µM (active)
CN=c1scc(-c2ccco2)n1/N=C/c1ccc(O)c(O)c1,–,8.2 µM (active)
C/C(=N\NC(=O)Cn1cc([N+](=O)[O-])cn1)c1ccc(O)cc1,–,10.7 µM (active)
COc1ccc(-c2cc(=Nc3c(C)n(C)n(-c4ccccc4)c3=O)c3ccccc3o2)cc1,25.9%,–
CC(C)(C)c1cc(C(=O)N/N=C/c2ccc(O)cc2)n(-c2ccccc2)n1,–,61.4 µM (active)
COc1cc(Cn2nnc3ccccc32)ccc1O,–,3.65 µM (active)
C/C(=N\NC(=O)CSc1nc2ccccc2o1)c1ccc(O)cc1,–,6.4 µM (active)
CCN(CC)C(=O)c1cc([N+](=O)[O-])cc2c1-c1ccc([N+](=O)[O-])cc1C2=C(C#N)C#N,19.6%,–
O=c1[nH]c(=S)[nH]c2c1C(c1ccc(Br)cc1)c1c([nH]c(=S)[nH]c1=O)O2,18.7%,–
CCN(CC)c1ccc(/C=C2\C(=O)N(c3nnc(C)c(=O)[nH]3)N=C2C)cc1,-5.16%,–
CCOc1cc(NS(=O)(=O)c2ccc(NC(C)=O)cc2)c(OCC)cc1NC(=O)c1cccs1,–,7.08 µM (active)
Cc1ccc(C)n1-c1ccncc1,-33%,–
O=C(N/N=C/c1ccc(O)cc1O)/C(=C/c1ccccc1)CCO,–,11.2 µM (active)
O=C(NCCO)Nc1ccc2nc(-c3ccco3)c(-c3ccco3)nc2c1,-158%,–
COc1ccc(S(=O)(=O)N2CCC(NC(=O)c3ccccc3)CC2)cc1,-31%,–
N#C/C(=C\c1ccccc1OCc1ccc(C(=O)O)cc1)C(=O)Nc1ccc(O)cc1,–,5.71 µM (active)
CCC[n+]1c2ccccc2cc2ccccc21,-11.8%,–
CCN(CC)c1ccc(NC(=O)CSc2nnc3nc(C)cc(C)n23)cc1,–,2.92 µM (active)
